Measured values: publication PMC4336329 (PLoS ONE, 2015)
Hit rate of the full screen: of about 310,000 compounds, about 14,000 (4.5%) showed an effect of 50% or more. Effects have a minus sign here. Only a selection was taken, and strong results are over-represented in it overall.

What follows are molecules tested against human ether-à-go-go-related gene (hERG) potassium channel (human, UniProt Q12809) (assay: primary screen, population patch clamp on CHO cells stably expressing hERG; higher = less effect of the substance).
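Also: peak tail current of the secondary pulse compared with the same well before compound.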

Sequence of human ether-à-go-go-related gene (hERG) potassium channel (Q12809 whole entry, looked up): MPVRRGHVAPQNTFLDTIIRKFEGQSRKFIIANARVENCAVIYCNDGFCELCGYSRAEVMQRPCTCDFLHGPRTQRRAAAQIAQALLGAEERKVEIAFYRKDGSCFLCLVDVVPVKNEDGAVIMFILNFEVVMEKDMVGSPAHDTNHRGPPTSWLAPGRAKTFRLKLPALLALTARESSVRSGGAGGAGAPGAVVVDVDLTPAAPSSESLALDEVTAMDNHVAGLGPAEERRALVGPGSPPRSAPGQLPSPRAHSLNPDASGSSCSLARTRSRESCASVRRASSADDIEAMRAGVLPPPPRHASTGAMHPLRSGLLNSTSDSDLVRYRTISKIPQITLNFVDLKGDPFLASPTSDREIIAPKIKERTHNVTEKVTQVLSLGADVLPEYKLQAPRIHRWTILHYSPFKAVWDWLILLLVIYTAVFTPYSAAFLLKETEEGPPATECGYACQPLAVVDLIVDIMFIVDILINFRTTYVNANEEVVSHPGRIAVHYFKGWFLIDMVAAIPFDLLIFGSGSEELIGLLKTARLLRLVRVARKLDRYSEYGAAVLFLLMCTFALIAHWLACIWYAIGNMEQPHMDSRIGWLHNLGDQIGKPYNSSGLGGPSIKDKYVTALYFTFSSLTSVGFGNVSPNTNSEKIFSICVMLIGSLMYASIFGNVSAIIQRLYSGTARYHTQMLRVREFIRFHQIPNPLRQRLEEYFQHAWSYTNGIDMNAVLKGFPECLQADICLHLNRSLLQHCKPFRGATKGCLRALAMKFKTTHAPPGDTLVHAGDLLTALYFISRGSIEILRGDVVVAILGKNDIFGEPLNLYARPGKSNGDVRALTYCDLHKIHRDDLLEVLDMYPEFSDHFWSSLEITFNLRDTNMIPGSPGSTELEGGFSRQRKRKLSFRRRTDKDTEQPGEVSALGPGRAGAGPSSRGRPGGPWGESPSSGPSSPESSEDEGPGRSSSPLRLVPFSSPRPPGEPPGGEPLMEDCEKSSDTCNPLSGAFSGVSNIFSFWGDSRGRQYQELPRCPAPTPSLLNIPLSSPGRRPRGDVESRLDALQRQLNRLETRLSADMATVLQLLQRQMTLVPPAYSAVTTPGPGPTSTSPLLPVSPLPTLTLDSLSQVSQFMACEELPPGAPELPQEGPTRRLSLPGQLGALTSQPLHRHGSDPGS

Row | Compound | hERG current change (%, negative = inhibition) at 10uM
1 | CN(C)S(=O)(=O)c1cccc(NC(=O)COc2ccc3ccccc3c2)c1 | -7.08%
2 | CCN(CC)S(=O)(=O)c1cccc(-c2nnc(SCC(N)=O)n2N)c1 | -28.9%
3 | O=C1Nc2cc(C(=O)NCCCN3CCOCC3)ccc2S/C1=C/c1cccc(Cl)c1 | 9.36%
4 | CC(C)(C)NC(=O)NCCc1ccccc1 | 11%
5 | CC(C)[C@@H]1CC[C@@H](C)C[C@H]1OC(=O)C[n+]1cc(-c2ccc(Cl)cc2)n2c1CCCCC2.[Cl-] | -60.1%
6 | COc1ccc(CN(C)CC2CCCN(CCc3ccc(F)cc3)C2)c(OC)c1OC (centres unmarked) | -74.8%
7 | Cc1noc(C)c1COc1ccccc1C(=O)NC(C)c1ccc(Cl)cc1 (centres unmarked) | -55.8%
8 | COc1ccccc1CNC(=O)C1COc2ccccc2O1 (centres unmarked) | -15.1%
9 | O=C(c1ccc(Cl)c(S(=O)(=O)N2CCCCC2)c1)N1CCCC(C(F)(F)F)C1 (centres unmarked) | -31.8%
10 | Cc1ccc2c(c1)c1nc3ccccc3nc1n2CCN1CCOCC1 | -62.8%
11 | CCOC(=O)c1c(NC(=O)Cc2ccccc2)sc2c1CCN(CC)C2.Cl | -65.3%
12 | O=C(CN1CCN(CC(=O)Nc2ccc(-c3ccccc3)cc2)CC1)Nc1ccc(F)cc1 | -66.2%
13 | O=[N+]([O-])c1cc(CN2CCCCCC2)ccc1O | 9.47%
14 | CC(C)=C1C2CCC1C1C(=O)N(NC(=O)c3ccco3)C(=O)C21 (centres unmarked) | -4.72%
15 | CCOc1ccc(C(=O)NC2CCN(CC(=O)NCc3ccccc3)CC2)cc1 | -29.3%
16 | CCOc1ccc(S(=O)(=O)/N=C(\N)c2ccccc2)cc1 | -7.03%
17 | O=C(CC1C(=O)NCCN1C(=O)c1ccc([N+](=O)[O-])cc1)Nc1cccc(Cl)c1 (centres unmarked) | -40.4%
18 | O=C(Nc1cccc(Cl)c1)N(CCCN1CCOCC1)Cc1ccccc1F | -64.5%
19 | CC(C)(C#N)Nn1cnnc1 | 17.1%
20 | CC(C)Cc1nnc(NC(=O)CCC(=O)N2CCN(c3ccc(F)cc3)CC2)s1 | 1.08%
21 | COc1ccccc1/C=N/NC(=O)c1cccc(OC(F)(F)C(F)F)c1 | -9.51%
22 | CCN(CC)S(=O)(=O)c1ccc2c(c1)nc(SCC(=O)NC1CC1)n2-c1ccccc1OC | -56.2%

Row | Compound | hERG current change (%, negative = inhibition) at 10uM
23 | CCCCn1c(SCC(=O)NC2CCS(=O)(=O)C2)nnc1-c1ccc(OC)cc1 (centres unmarked) | -4.68%
24 | Cc1ccc(-n2nc3c(c2NC(=O)c2ccco2)CS(=O)(=O)C3)cc1 | -25.7%
25 | COC(=O)c1ccc(OCC(O)CNCC(c2ccc(OC)cc2)N(C)C)c(OC)c1 (centres unmarked) | -21.4%
26 | CCn1c(O)c(N=NC(=O)CNC(=O)/C=C/c2ccco2)c2ccccc21 | 0.357%
27 | Cl.c1ccc2c(N3CCNCC3)cccc2c1 | 10.9%
28 | CCNc1nc(OC)nc(SCC(=O)Nc2ccccc2)n1 | 17.2%
29 | O=C(NCCCN1CCOCC1)c1cccc(S(=O)(=O)N2CCOCC2)c1 | 8.97%
30 | Cc1cc(C)nc(OC(C(=O)O)C(OCCc2ccccc2)(c2ccccc2)c2ccccc2)n1 (centres unmarked) | 16.3%
31 | CC(C)N(CC#CC(O)(c1ccccc1)c1ccccc1)C(C)C | -70.4%
32 | N#Cc1nc(Cc2cccc3ccccc23)oc1NCCN1CCCCC1 | -60.3%
33 | C=CCn1c(SCc2cccnc2)nnc1-c1ccncc1 | -1.49%
34 | CC(C)CNC(CC(=O)Nc1cccc([N+](=O)[O-])c1)C(=O)O (centres unmarked) | -1.01%
35 | CCOc1ccc(CCNC(=O)C2CCCN(c3nn4c(=O)cc(C)nc4s3)C2)cc1 (centres unmarked) | -24.2%
36 | COC(=O)[C@H](CC(C)C)NC(=O)NCCCc1ccccc1 | 1.82%
37 | Cc1c(C(=O)NCCc2ccccc2)oc2ccc(S(=O)(=O)N3CCOCC3)cc12 | -19.1%
38 | Cc1ccc2nc(Cl)c3cc(C(=O)NCCCN4CCCC4)sc3c2c1 | -10.3%
39 | COc1ccc2nc(C)c3cc(C)oc3c2c1 | -15.5%
40 | COc1ccc(C2Oc3ccccc3C3=C2C(c2cccs2)n2ncnc2N3)cc1 (centres unmarked) | -52.1%
41 | O=C(/C=C/c1ccc(OCc2c(F)cccc2Cl)cc1)N1CCOCC1 | -30.1%
42 | C#CCOCCOCCOCCNc1nc(N2CCN(C(=O)[C@H](CCC(=O)O)n3cc(C(N)[C@H](C)CC)nn3)CC2)nc(N2CCN(C(=O)[C@H](Cc3ccc(O)cc3)n3cc(C(N)[C@H](C)CC)nn3)CC2)n1.Cl (some centres unmarked) | 7.62%
43 | Cc1cc(=O)n2nc(N3CCC(C(=O)NCc4cccnc4)CC3)sc2n1 | 7.16%
44 | COc1ccccc1-n1cnnc1SCc1csc(-c2ccccc2)n1 | -20.9%
